From ChEMBL document CHEMBL4513216, “Probing the Open Global Health Chemical Diversity Library for Multistage-Active Starting Points for Next-Generation Antimalarials” (ACS Infect Dis, 2020) come the findings set out here.

About 8,600 (12%) of roughly 69,000 compounds showed an effect of 50% or more. Many of the other results were omitted from the sample, so strong results are more common in it than they were.

The subject of this assay is Plasmodium berghei. Description: Screen against P. berghei liver stage (PbLuc), transformed with Luciferase, at 10uM. Format: functional, HepG2. The conditions noted are these: tested at 10 uM.
As for `Cc1cc(C[S+]([O-])Cc2ccccc2F)on1` (stereo not given), the INHIBITION was found to be 10.1%. Take `O=C(NCc1nccs1)N1CCOC(c2ccccc2Cl)C1` (stereo not given): the INHIBITION amounted to 19.9%.

On to `O=C(N1CCOCC1)[C@@]12CCO[C@@H]1CCN(Cc1cccc(F)c1)C2`, for which the INHIBITION amounted to 95.1%. `CSCCC1c2nc[nH]c2CCN1Cc1ccnc2ccccc12` (stereo not given): the INHIBITION was determined as -9.67%.

As to `CC(=O)NCC1CCN(C(=O)NCCc2ccc(Cl)s2)CC1`, the INHIBITION is recorded as 13.3%. In the case of `CCCN1CCCCCC1Cc1c(C(=O)NC)sc2ccccc12` (stereo not given), the INHIBITION came to 17.235%. For the compound `CN(C)C(C)(C)CNCc1c[nH]nc1-c1cc2ccccc2o1`, the INHIBITION amounted to 36.9%. Turning to `CC(C)c1nnc2n1CCN(C(=O)c1cccc(S(C)(=O)=O)c1)C2`, the INHIBITION turned out to be 45.7%.

Take `CN(C)S(=O)(=O)N1CCC[C@]2(C[C@@H](Oc3ncccc3F)CO2)C1`: the INHIBITION was 20.6%.

With `CCc1n[nH]c(C2CN(C(=O)Cn3ccccc3=O)CCO2)n1` (stereo not given), the INHIBITION is 53%.

For `OCCN1CCN(CCOCC(F)(F)F)CC1`, the INHIBITION is listed as 28.3%. Take `O=C(c1cnc(NCC2CCCO2)c(Cl)c1)N1CCCCC1` (stereo not given): the INHIBITION came out at 32.2%. In the case of `Cc1cc(NCCCc2c(C)noc2C)nc(N)n1`, the INHIBITION was 35%.

In the case of `COCC1c2nnn(CC3CC3)c2CCN1C(=O)c1ccnnc1` (stereo not given), the INHIBITION was found to be -16.2%.

Regarding `COCC(=O)N1CCCC1c1nccnc1Nc1nc(C)cs1` (stereo not given), the INHIBITION amounted to 39.7%. In the case of `COc1ccc(NC2(C(=O)N3CCn4cncc4C3)CCCC2)cc1` it was 18.5%; in that of `CCc1n[nH]c(C2CN(C(=O)c3ccc4c(c3)CCC4)CCO2)n1` (stereo not given), -12.1%; in that of `CCS(=O)(=O)Nc1cnn(Cc2cccc(C)c2)c1`, -2.64%.

Take `Cc1nn(C)c(N(C)C)c1CNCc1cccc(Cn2ccnc2)c1`: the INHIBITION is given as -31.5%. In the case of `CCOc1ccc(-n2nnc(C(=O)O)c2-c2ccccn2)cc1`, the INHIBITION is -31.6%. As for `CC(c1nc(C2CC2)no1)N(C)Cc1ccc2c(c1)OCCO2` (stereo not given), the INHIBITION was determined as 12.3%. For `Cc1nn(C(C)(C)C)c(=O)n1CC(=O)NC(C)(C)C`, the INHIBITION is reported as -53.6%. For `CN(C)S(=O)(=O)N1CCC2(CC1)CC(Oc1ccccn1)CO2` (stereo not given), the INHIBITION is -60.2%. The result for `O=C(CO)N1CC[C@@H](N2CCN(c3ccccc3F)CC2)[C@H](O)C1` reads 52.6%. For `OCCCNc1cccc(COC2CCCCC2)c1`, the INHIBITION was determined as 17.5%.

`COCCCNC(=O)c1cn(C(C)C)cc2c(=O)[nH]nc1-2`: the INHIBITION is 14.9%. Take `CC(=O)N1CC[C@H]2OCC[C@@H](C(=O)Nc3cccnc3C)[C@@H]2C1`: the INHIBITION is given as -1.28%. Take `CCN(CC)CC1CCN(C(=O)CCn2cccn2)CC1`: the INHIBITION was 17.15%.

Regarding `Cc1nc(N)ncc1C(=O)N1CCCC(CCc2ccc(F)cc2)C1` (stereo not given), the INHIBITION was 90.3%. Regarding `CCS(=O)(=O)CCNCc1cc(O)c2cc(C)cc(C)c2n1`, the INHIBITION is 45.8%. As to `CC1(c2ncc(CN(CC(=O)O)Cc3ccccc3)cn2)CCCCO1` (stereo not given), the INHIBITION was determined as 16.9%. In the case of `Cc1nn(C)c2c(=O)n(Cc3ccccc3)nnc12` it was 28.89%. Take `COC(=O)c1ccoc1COC(=O)CCc1ccc(OC)c(OC)c1`: the INHIBITION turned out to be -1.58%. In the case of `CN(c1ncnc2ccccc12)C1CCCN(c2cccnn2)C1` (stereo not given), the INHIBITION turned out to be 52%. The result for `CCc1nnc(CN(C)c2nccc(CCC(F)(F)F)n2)o1` reads 59.3%; that for `CCCC(=O)Nc1cc2c(cc1OC)NC(=O)CC2c1ccc(CC)o1` (stereo not given), 49.6%.

For the compound `N#Cc1c(F)cccc1Nc1cnn(CC(O)CN2CCOCC2)c1` (stereo not given), the INHIBITION turned out to be 44.9%.

Consider `Cc1ccc(C(=O)N(C)Cc2ccc3c(c2)OCCO3)c(=O)[nH]1`, for which the INHIBITION worked out at -11.6%.

`O=C(NC[C@H]1OC[C@@H]2CN(Cc3ccco3)CC[C@@H]21)c1cscn1`: the INHIBITION was -72%. Turning to `O=C(NC[C@]12COC[C@H]1CN(CC1CCOCC1)C2)c1ccco1`, the INHIBITION was found to be 3.11%. On to `Cc1cnccc1CNCc1ccc(OC23CCCN(CC2)C3)cc1` (stereo not given), for which the INHIBITION came to 21.525%. Regarding `c1nc(CN2CCC3(CC2)COCCN3CC2CC2)c[nH]1`, the INHIBITION is reported as -2.17%. In the case of `Cn1ccc(C(=O)N2CCN(CC(O)C(C)(C)C)CC2)cc1=O` (stereo not given) it was 25.6%; in that of `Cc1csc(CN2CC[C@H]3C[C@H](c4noc(C)n4)O[C@@H]3C2)n1`, 42.5%. For the compound `N#Cc1ccc(N2CCCC3(CCC(=O)N3CC3CC3)CC2)nc1` (stereo not given), the INHIBITION was determined as 56.6%. Regarding `CCOCc1nc2c(c(NC(CC)c3ccncc3)n1)CCNCC2` (stereo not given), the INHIBITION worked out at 37.7%. `NS(=O)(=O)c1cccnc1Nc1cccc(Cl)c1Cl`: the INHIBITION is on record as 27.4%. As for `O=C(C1SCCc2sccc21)N1CCC(O)CC1` (stereo not given), the INHIBITION amounted to 20.1%.

As for `O=C(c1cccc(Cl)c1)N1CC[C@H]2[C@H]1CCN2CC1CCOCC1`, the INHIBITION turned out to be 30.1%.

For the compound `COc1ccc2c(c1)CCCN2C(=O)c1cccc(N(C)C)c1`, the INHIBITION came to 87.9%. As for `CCN(CC1CCOC1)C(=O)c1cn2ccc(C)cc2n1` (stereo not given), the INHIBITION is reported as 30.5%. Regarding `CCc1nccn1C1CCCN(C(=O)c2ccc3[nH]cnc3c2)C1` (stereo not given), the INHIBITION is recorded as 3.16%. As to `COc1ccc(CN2CC(=O)N(c3ccc(C)cc3)CC2C)cc1O` (stereo not given), the INHIBITION was 43.2%.

Consider `CCc1nc2ccccc2c(=O)n1CC1(O)CCNCC1`, for which the INHIBITION is on record as 28%.

Consider `Cc1cc(C(F)(F)F)nn1CC(C)C(=O)Nc1ccccn1` (stereo not given), for which the INHIBITION is on record as -22.2%. On to `Cc1cc(C)c2nc(CN(C)C(C)c3ccncn3)cc(O)c2c1` (stereo not given), for which the INHIBITION came to -33.3%. The result for `Cc1cc(=O)n(CCNS(=O)(=O)c2cccc(C(F)(F)F)c2)cn1` reads 68.5%; that for `CO[C@@H]1CCN(C(=O)c2ccsc2)[C@@H]2CN(CC3CC3)C[C@@H]21`, -19.6%. Consider `O=C(Nc1cc(C(F)(F)F)c[nH]c1=O)C1CCCNC1` (stereo not given), for which the INHIBITION is 42.6%. In the case of `O=c1cc(N2CCNCC2)cnn1Cc1noc(C2CCCC2)n1` it was 78.6%. Turning to `Cc1nnc(SCC(=O)NCc2ccc3c(c2)CCC(=O)N3)s1`, the INHIBITION amounted to 72.3%. With `CN(C)C(=O)CN1C[C@H]2CC[C@@H](C1)N(Cc1c(F)cccc1Cl)C2`, the INHIBITION is recorded as 29.8%. With `NC1CCc2nc(-c3ccncc3)nc(Nc3cccc(F)c3)c2C1` (stereo not given), the INHIBITION was 90.35%.

As for `Cc1ccc(CN2CCC3(CCCN3S(C)(=O)=O)CC2)s1`, the INHIBITION worked out at 25.8%. With `CN(C)c1ccc(CNC(=O)c2ccc(Cl)cc2F)cc1`, the INHIBITION was determined as 14.2%.

As to `CN(CC(=O)N1CCN(CC(C)(C)O)CC1)c1ccc(Cl)cn1`, the INHIBITION was 25%. For `Cc1cc(NC(=O)CN2CCN(c3nc(C)cs3)C(C)C2)on1` (stereo not given), the INHIBITION was -1.12%.

Regarding `Cc1nc(NC(=O)c2c(-n3cnnn3)sc(C)c2C)sc1C`, the INHIBITION worked out at 92.5%. The result for `Cc1cnc(Nc2nccnc2C2CCN(C)CC2)s1` reads 7.39%; that for `COc1ccccc1-c1ccc(C2CCCN(C(C)=O)C2)nc1` (stereo not given), 19.4%.
